# Data published in the supplement of paper PMC6992640.
# System: WHIM2 (cells of a triple-negative basal-like breast cancer xenograft)
# Assay: cell viability (% of vehicle); higher = less cytotoxic
# Conditions: 1 µM; 72 h
# 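Note: cells dissociated from PDX tumors propagated in female NSG mouse mammary fat pads, vehicle control 0.1% DMSO.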
row,SMILES,cell viability
1,Cc1ccc(-n2[nH]c(C)c(NN=C3C=CC=C(c4cccc(C(=O)O)c4)C3=O)c2=O)cc1C [Eltrombopag],101
2,Oc1c(Cl)cc(Cl)c2cccnc12 [Chloroxine],96.5
3,CCN(CC)CCCC(C)Nc1ccnc2cc(Cl)ccc12.O=P(O)(O)O.O=P(O)(O)O (centres undefined) [Chloroquine diphosphate],77.4
4,COC(=O)NC(C(=O)NC(Cc1ccccc1)C(O)CN(Cc1ccc(-c2ccccn2)cc1)NC(=O)C(NC(=O)OC)C(C)(C)C)C(C)(C)C (centres undefined) [Atazanavir],91.7
5,COc1cc2nccc(Oc3ccc(NC(=O)C4(C(=O)Nc5ccc(F)cc5)CC4)cc3)c2cc1OC.O=C(O)CC(O)C(=O)O [Cabozantinib malate (XL184)],90.8
6,O=C(C=Cn1cnc(-c2cc(C(F)(F)F)cc(C(F)(F)F)c2)n1)NNc1cnccn1,66.1
7,Nc1ccn(C2OC(CO)C(O)C2O)c(=O)n1 (centres undefined) [Cytarabine],87.1
8,CO[C@H]1/C=C/O[C@@]2(C)Oc3c(C)c(O)c4c(O)c(c(/C=N/N5CCN(C6CCCC6)CC5)c(O)c4c3C2=O)NC(=O)/C(C)=C\C=C\[C@H](C)[C@H](O)[C@@H](C)[C@@H](O)[C@@H](C)[C@H](OC(C)=O)[C@@H]1C [Rifapentine],104
9,CS(=O)(=O)O.Cc1c(O)cccc1C(=O)NC(CSc1ccccc1)C(O)CN1CC2CCCCC2CC1C(=O)NC(C)(C)C (centres undefined) [Nelfinavir Mesylate],101
10,CCN(CC)CCNC(=O)c1c(C)[nH]c(C=C2C(=O)Nc3ccc(F)cc32)c1C.O=C(O)CC(O)C(=O)O [Sunitinib malate],96
11,N.N.O=C([O-])C1(C(=O)[O-])CCC1.[Pt+2] [Carboplatin],99.9
12,CC(NCCCc1cccc(C(F)(F)F)c1)c1cccc2ccccc12.Cl (centres undefined) [Cinacalcet HCl],76.7
13,COC(=O)c1ccc2c(c1)NC(=O)C2=C(Nc1ccc(N(C)C(=O)CN2CCN(C)CC2)cc1)c1ccccc1 [Nintedanib (BIBF 1120)],46.6
14,COc1cc(C(=O)NS(=O)(=O)c2ccccc2C)ccc1Cc1cn(C)c2ccc(NC(=O)OC3CCCC3)cc12 [Zafirlukast],111
15,CCC(=C(c1ccccc1)c1ccc(OCCN(C)C)cc1)c1ccccc1.O=C(O)CC(O)(CC(=O)O)C(=O)O [Tamoxifen Citrate],86.2
16,CCCCc1oc2ccc(NS(C)(=O)=O)cc2c1C(=O)c1ccc(OCCCN(CCCC)CCCC)cc1.Cl [Dronedarone HCl],106
17,CC(C)CC(NC(=O)CNC(=O)c1cc(Cl)ccc1Cl)B(O)O (centres undefined),130
18,COC(=O)C1=C(C)NC(C)=C(C(=O)OCCN(C)Cc2ccccc2)C1c1cccc([N+](=O)[O-])c1.Cl (centres undefined) [Nicardipine HCl],93.5
19,CCOc1cc2ncc(C#N)c(Nc3ccc(F)c(Cl)c3)c2cc1NC(=O)C=CCN(C)C [Pelitinib (EKB-569)],31.4
20,CCOC(=O)c1c(CSc2ccccc2)n(C)c2cc(Br)c(O)c(CN(C)C)c12.Cl [Arbidol HCl],82.9

row,SMILES,cell viability
1,CN(C)CCOc1ccc(C(=C(CCCl)c2ccccc2)c2ccccc2)cc1.O=C(O)CC(O)(CC(=O)O)C(=O)O [Toremifene Citrate],119
2,CN(C)c1ccc(O)c2c1CC1CC3C(N(C)C)C(=O)C(C(N)=O)=C(O)C3(O)C(=O)C1=C2O.Cl (centres undefined) [Minocycline HCl],91.2
3,CC(Oc1cc(-c2cnn(C3CCNCC3)c2)cnc1N)c1c(Cl)ccc(F)c1Cl [(R)-Crizotinib],106
4,CC(C)(C)NC(=O)C1CC2CCCCC2CN1CC(O)C(Cc1ccccc1)NC(=O)C(CC(N)=O)NC(=O)c1ccc2ccccc2n1.CS(=O)(=O)O (centres undefined) [Saquinavir mesylate],105
5,O=C1C=CC=CC1=C1NC(=C2C=CC=CC2=O)N(c2ccc(C(=O)O)cc2)N1 [Deferasirox],92.2
6,Cl.OC(c1cc(C(F)(F)F)nc2c(C(F)(F)F)cccc12)C1CCCCN1 (centres undefined) [Mefloquine hydrochloride],103
7,O=C(NC1CCN(CCCCC2(C(=O)NCC(F)(F)F)c3ccccc3-c3ccccc32)CC1)c1ccccc1-c1ccc(C(F)(F)F)cc1 [Lomitapide],62.7
8,CCCCCCCCOc1ccccc1C(=O)Nc1ccc(C(=O)OCC[N+](C)(CC)CC)cc1.[Br-] [Otilonium Bromide],105
9,COc1cc(Nc2c(C#N)cnc3cc(OCCCN4CCN(C)CC4)c(OC)cc23)c(Cl)cc1Cl [Bosutinib (SKI-606)],55.4
10,CNC(=O)c1cc(Oc2ccc(NC(=O)Nc3ccc(Cl)c(C(F)(F)F)c3)c(F)c2)ccn1 [Regorafenib],99.6
11,COC1=C(OC)C(=O)C(CCCCCCCCCCO)=C(C)C1=O [Idebenone],107
12,Nc1ncn(C2OC(CO)C(O)C2O)c(=O)n1 (centres undefined) [5-Azacytidine],91.3
13,CC(C)C[C@H](NC(=O)[C@H](Cc1ccccc1)NC(=O)c1cnccn1)B(O)O [Bortezomib],24.9
14,CC(C)Nc1cc(-c2c[nH]c(C(=O)NC(CO)c3cccc(Cl)c3)c2)c(Cl)cn1 (centres undefined),72.7
15,COc1cc(Nc2ncc(F)c(Nc3ccc4c(n3)N(COP(=O)(O)O)C(=O)C(C)(C)O4)n2)cc(OC)c1OC [Fostamatinib (R788)],79
16,CNCCCC12CCC(c3ccccc31)c1ccccc12.Cl [Maprotiline HCl],93.2
17,COc1cc(C(=O)O)ccc1NC(=O)C1NC(CC(C)(C)C)C(C#N)(c2ccc(Cl)cc2F)C1c1cccc(Cl)c1F (centres undefined),99.1
18,CC(NCCCc1cccc(C(F)(F)F)c1)c1cccc2ccccc12 (centres undefined) [Cinacalcet],91.9
19,Cl.Clc1ccccc1CN1CCc2sccc2C1 [Ticlopidine HCl],99.6
